Data as given in PubChem BioAssay.
Results filed as inconclusive are left out. Activity calls are given as the source filed them.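 Rule for the calls, unless noted: active = inhibition above 50%, about 3 SD of the validation set; inactive = the rest.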

Columns and labels:
[1] = rapamycin-like changes in RPL19A-GFP expression – cell-based, S. cerevisiae, multiplex flow cytometry, primary screen (AID 1862; in the data active = percent of DMSO control GFP below about 86%;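 note: lower values mimic rapamycin by blocking the RPL19A rise seen in DMSO cells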); settings: S. cerevisiae RPL19A-GFP strain, flow cytometry fluorescence, 3 h; at 10 µM; stronger effect = lower value
[2] = TOR pathway GLN3 branch reporter MEP2-GFP changes – S. cerevisiae, multiplex flow cytometry, primary screen (AID 1867;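 active = GFP response, as percent of the DMSO control, above the screen-wide mean plus 3 SD, about 139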;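 note: median GFP channel fluorescence of barcode-gated MEP2-GFP cells measured by flow cytometry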); settings: S. cerevisiae MEP2-GFP strain, 3 h, at 10 µM, stronger effect = higher value, 100% means same as DMSO wells
[3] = TOR pathway RTG branch CIT2 reporter changes – S. cerevisiae, GFP fusion, multiplex flow cytometry, primary screen (AID 1870;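 active = percent response above a set limit, the screen-wide mean plus 3 SD, cut at about 130% in these data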;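 note: barcoded CIT2-GFP strain pooled with four other GFP strains with rapamycin as positive control; median GFP fluorescence per well over plate mean of DMSO wells so 100% = DMSO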); settings: S. cerevisiae CIT2-GFP expression, 3 h, at 10 µM, stronger effect = higher value
[4] = TOR pathway LAP4-GFP level changes – S. cerevisiae, multiplex flow cytometry, primary screen (AID 1873;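 active = GFP signal, as percent of the solvent control, above the screen mean plus 3 SD, about 149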); settings: S. cerevisiae LAP4-GFP expression, 3 h, at 10 µM, stronger effect = higher value
[5] = yeast AGP1-GFP level changes, GLN3 branch – cell-based, multiplex flow cytometry, S. cerevisiae, primary screen (AID 1887;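 active = GFP signal above the screen-wide mean plus 3 SD, that is over about 124.5% of the solvent control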;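 note: AGP1-GFP fusion strain of S. cerevisiae within a five-strain barcoded multiplex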); settings: 3 h, at 10 µM, stronger effect = higher value
[6] = reduced mouse 2C T cell binding to pMHC/ICAM-1 vesicles – MLPCN validation set, flow cytometry, LFA-1/ICAM-1 modulator project, pilot screen (AID 2523;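 active = response below a set limit, under 55% cells CD8-positive and vesicle-bound, and CD8 cells' 90th-percentile brightness under 279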;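 for vesicle binding response: mean PE anti-B7-1 fluorescence of CD8+ cells relative to row control; 100% = QL9-loaded vesicles with DMSO vehicle in the same plate row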); settings: 2C mouse CD8+ T cells, at 7 µM, stronger effect = lower value; double positive events: measured here: CD8+/vesicle+ event percentage
[7] = biological target: Integrin beta-1 (Homo sapiens) + Integrin alpha-4 (Homo sapiens) (UniProt P13612+P05556); assay: alpha4beta1 integrin LIBS antibody binding reduction – U937 cells, HUTS-21 mAb, flow cytometry, validation set, VLA-4 allosteric modulator project, pilot screen (AID 2674); settings: HUTS-21 LIBS mAb binding, at 6.7 µM, stronger effect = higher value, binding induced by LDV ligand;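 note: antibody binding induced by the VLA-4 ligand LDV present at three times its Kd; 0% = LDV ligand with antibody and no compound and 100% = antibody without LDV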
[8] = calorie-restriction mimetic ROS inhibitors, yeast – validation compound set, pilot screen (AID 2706;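 active = superoxide response below 65% of plate, a cut near 3 SD across the whole screen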;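 note: yeast exposed to compound for one week at 30 degrees C before staining; 100% = mean of all compound wells on the same plate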); settings: S. cerevisiae aging, superoxide DHE fluorescence; at 10 µM, stronger effect = lower value
[9] = biological target: Beta-adrenergic receptor kinase 1 (Homo sapiens) (UniProt P25098); assay: GRK2 binders displacing RNA aptamer, biochemical, validation, human GRK2, bead flow cytometry (AID 488806;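 active = aptamer binding inhibition above 30%, about 3 SD of noise from non-fluorescent compounds; inactive = inhibition at or below 30%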); settings: bead-bound GRK2, FAM-aptamer displacement, at 10 µM, stronger effect = higher value
[10] = cytosolic pH regulators acting via V-ATPase – S. cerevisiae, pHLuorin, HTS validation (AID 504600; in the data active = response above about 15%;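 note: plate controls were DMSO for no effect and reference compound for full effect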); settings: V-ATPase proton transport, at 10 µM, stronger effect = higher value
[11] = system: anti-desmoglein-3 scFv antibody binding to human DSG3; assay: blockers of pathogenic pemphigus antibody–desmoglein-3 binding – biochemical, validation compound set, bead-based, flow cytometry, pilot screen (AID 588368;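 active = binding below the plate cutoff, the plate median minus 3 SD, with a reading above zero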;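 note: signal is the median channel fluorescence of bead-bound GFP antibody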); settings: Protein G beads, DSG3-Fc, scFv-GFP binding, at 10 µM, stronger effect = lower value
[12] = Nile Red efflux blockade in pump-expressing yeast – validation compound set, multiplex, phenotypic, pilot screen (AID 588506;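 active = efflux inhibition above 0.42, the validation set average plus 4 SD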;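 note: Nile Red retained in cells so higher fluorescence means more efflux inhibition; 0 = negative control wells and 1 = enniatin B 25 µM full block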); settings: S. cerevisiae pump-expressing triplex, Nile Red efflux flow cytometry; at 10 µM; stronger effect = higher value; the pumps come from Candida albicans
[13] = biological target: ATP-binding cassette sub-family B member 6 (Homo sapiens) (UniProt Q9NP58); assay: blockers of ABCB6-driven porphyrin uptake – K562-ABCB6 cells, flow cytometry, validation set, pilot screen (AID 588550;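 active = inhibition above the screen-wide mean plus 3 SD, about 51%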;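 note: 0% = DMSO wells and 100% = benzethonium chloride 70 µM positive control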); settings: K562-ABCB6 porphyrin accumulation, 1 h, at 10 µM, stronger effect = higher value
[14] = AML differentiation inducers, ER-HoxA9 marrow cells – cell-based, GFP/MAC1 double positive, flow cytometry, validation set, primary screen (AID 588685;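 active = differentiation response of at least 50%, scaled between solvent and reference control, from cells with both markers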;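 note: compound exposure lasts four days before antibody staining and flow analysis; 0% = DMSO wells and 100% = 5 µM fulvestrant positive control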); settings: stronger effect = higher value, normalized: vehicle 0, fulvestrant 100
[15] = biological target: AP-2 complex subunit beta (Homo sapiens) (UniProt P63010); assay: beta-arrestin/AP2 interaction blockers – biochemical, validation set, GST-AP2 beads, flow cytometry, pilot screen (AID 504541;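 active = inhibition above 54%, about 3 SD of non-fluorescent compounds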;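 note: AP2 carries R879A mutation and is captured from E. coli lysate; bead-bound FITC arrestin peptide fluorescence measuring arrestin peptide binding to AP2; 0% = DMSO wells and 100% = excess unlabeled arrestin peptide control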); settings: FITC arrestin peptide, at 10 µM, stronger effect = higher value, AP2 beta2 appendage fragment, R879A mutant
[16] = biological target: Beta-2 adrenergic receptor (Homo sapiens) (UniProt P07550); assay: agonist-induced loss of surface beta2AR – cell-based, FAP fluorogen, flow cytometry, validation set, pilot screen (AID 504459;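 active = percent response above 42, roughly 3 SD of non-fluorescent test compounds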;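 note: agonist-driven loss of surface beta2AR via internalization measured by FAP dye flow cytometry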); settings: Am2.2-beta2AR cells, at 10 µM, stronger effect = higher value
Chain of Beta-2 adrenergic receptor (Homo sapiens) (P07550 whole entry, looked up): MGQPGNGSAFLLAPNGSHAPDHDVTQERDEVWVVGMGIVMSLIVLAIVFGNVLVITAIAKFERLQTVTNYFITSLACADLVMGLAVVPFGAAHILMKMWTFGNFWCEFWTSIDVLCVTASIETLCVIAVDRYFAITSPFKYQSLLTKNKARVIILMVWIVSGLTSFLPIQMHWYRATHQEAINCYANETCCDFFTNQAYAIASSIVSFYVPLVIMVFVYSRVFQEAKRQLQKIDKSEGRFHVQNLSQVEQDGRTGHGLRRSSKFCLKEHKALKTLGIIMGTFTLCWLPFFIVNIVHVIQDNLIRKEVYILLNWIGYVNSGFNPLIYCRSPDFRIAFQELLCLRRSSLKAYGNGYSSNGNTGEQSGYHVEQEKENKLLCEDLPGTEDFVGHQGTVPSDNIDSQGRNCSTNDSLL

Chain of Integrin beta-1 (Homo sapiens) + Integrin alpha-4 (Homo sapiens) (P05556 whole entry, looked up): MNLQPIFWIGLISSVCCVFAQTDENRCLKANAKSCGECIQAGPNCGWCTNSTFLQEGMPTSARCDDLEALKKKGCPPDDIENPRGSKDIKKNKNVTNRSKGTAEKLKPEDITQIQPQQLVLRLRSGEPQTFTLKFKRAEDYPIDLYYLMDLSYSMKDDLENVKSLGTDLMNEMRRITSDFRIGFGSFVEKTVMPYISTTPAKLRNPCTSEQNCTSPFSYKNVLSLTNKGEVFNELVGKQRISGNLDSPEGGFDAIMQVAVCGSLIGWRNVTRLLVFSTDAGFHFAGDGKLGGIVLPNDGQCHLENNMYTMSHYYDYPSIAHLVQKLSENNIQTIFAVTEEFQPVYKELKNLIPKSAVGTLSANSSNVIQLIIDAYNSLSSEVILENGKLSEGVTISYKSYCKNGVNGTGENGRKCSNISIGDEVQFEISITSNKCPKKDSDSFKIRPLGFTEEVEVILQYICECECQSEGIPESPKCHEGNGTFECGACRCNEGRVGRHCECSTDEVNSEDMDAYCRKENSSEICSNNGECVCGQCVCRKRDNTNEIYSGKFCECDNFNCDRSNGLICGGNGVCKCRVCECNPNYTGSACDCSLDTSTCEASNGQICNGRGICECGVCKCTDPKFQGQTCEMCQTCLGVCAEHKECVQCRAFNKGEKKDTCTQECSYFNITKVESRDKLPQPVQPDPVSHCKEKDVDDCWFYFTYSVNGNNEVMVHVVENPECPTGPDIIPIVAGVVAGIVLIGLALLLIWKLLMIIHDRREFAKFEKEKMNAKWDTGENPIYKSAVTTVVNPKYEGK
Chain of Integrin beta-1 (Homo sapiens) + Integrin alpha-4 (Homo sapiens) (P13612 whole entry, looked up): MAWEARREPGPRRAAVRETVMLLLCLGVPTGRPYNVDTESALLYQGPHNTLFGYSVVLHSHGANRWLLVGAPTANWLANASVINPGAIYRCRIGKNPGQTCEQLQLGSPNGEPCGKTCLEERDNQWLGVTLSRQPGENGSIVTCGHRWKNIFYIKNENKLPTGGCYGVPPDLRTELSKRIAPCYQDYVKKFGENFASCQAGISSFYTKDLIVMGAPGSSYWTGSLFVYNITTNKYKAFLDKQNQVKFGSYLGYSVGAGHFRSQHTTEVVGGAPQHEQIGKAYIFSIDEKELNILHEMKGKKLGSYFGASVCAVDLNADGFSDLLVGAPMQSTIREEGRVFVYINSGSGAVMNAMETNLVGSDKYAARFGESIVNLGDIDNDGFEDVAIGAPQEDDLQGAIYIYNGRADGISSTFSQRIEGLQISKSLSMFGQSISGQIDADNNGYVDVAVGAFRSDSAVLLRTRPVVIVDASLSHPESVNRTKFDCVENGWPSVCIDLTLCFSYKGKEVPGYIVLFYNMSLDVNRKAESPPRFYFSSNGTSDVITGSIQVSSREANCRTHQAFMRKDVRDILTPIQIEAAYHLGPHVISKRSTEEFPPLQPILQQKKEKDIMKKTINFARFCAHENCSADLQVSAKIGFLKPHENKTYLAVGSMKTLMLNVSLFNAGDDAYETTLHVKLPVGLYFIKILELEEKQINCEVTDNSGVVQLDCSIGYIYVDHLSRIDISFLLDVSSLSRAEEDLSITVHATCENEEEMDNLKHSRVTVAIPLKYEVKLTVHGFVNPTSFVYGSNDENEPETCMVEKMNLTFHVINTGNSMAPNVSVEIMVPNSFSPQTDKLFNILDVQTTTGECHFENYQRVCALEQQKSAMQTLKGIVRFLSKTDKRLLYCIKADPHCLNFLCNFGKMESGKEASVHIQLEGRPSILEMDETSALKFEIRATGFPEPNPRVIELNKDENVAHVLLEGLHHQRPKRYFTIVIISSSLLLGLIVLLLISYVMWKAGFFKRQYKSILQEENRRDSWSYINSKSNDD
Chain of Beta-adrenergic receptor kinase 1 (Homo sapiens) (P25098 whole entry, looked up): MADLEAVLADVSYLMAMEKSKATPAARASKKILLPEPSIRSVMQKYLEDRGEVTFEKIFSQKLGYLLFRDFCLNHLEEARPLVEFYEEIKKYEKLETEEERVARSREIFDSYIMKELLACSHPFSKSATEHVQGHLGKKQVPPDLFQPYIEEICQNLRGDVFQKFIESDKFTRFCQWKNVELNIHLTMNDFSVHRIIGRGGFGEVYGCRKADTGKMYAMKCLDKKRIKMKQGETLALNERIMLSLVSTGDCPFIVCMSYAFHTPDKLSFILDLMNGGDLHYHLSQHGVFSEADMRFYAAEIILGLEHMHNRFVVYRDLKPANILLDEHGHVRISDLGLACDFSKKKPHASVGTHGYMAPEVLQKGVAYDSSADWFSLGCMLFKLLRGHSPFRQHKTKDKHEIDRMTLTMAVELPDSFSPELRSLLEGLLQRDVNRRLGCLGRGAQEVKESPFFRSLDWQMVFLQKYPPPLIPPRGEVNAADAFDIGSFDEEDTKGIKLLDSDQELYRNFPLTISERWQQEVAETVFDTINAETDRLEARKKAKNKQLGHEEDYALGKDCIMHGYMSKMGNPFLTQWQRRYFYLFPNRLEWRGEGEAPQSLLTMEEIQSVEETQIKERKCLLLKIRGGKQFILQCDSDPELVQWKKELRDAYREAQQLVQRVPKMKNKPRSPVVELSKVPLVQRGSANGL
Chain of AP-2 complex subunit beta (Homo sapiens) (P63010 whole entry, looked up, the tested form may be a part, one chain of several): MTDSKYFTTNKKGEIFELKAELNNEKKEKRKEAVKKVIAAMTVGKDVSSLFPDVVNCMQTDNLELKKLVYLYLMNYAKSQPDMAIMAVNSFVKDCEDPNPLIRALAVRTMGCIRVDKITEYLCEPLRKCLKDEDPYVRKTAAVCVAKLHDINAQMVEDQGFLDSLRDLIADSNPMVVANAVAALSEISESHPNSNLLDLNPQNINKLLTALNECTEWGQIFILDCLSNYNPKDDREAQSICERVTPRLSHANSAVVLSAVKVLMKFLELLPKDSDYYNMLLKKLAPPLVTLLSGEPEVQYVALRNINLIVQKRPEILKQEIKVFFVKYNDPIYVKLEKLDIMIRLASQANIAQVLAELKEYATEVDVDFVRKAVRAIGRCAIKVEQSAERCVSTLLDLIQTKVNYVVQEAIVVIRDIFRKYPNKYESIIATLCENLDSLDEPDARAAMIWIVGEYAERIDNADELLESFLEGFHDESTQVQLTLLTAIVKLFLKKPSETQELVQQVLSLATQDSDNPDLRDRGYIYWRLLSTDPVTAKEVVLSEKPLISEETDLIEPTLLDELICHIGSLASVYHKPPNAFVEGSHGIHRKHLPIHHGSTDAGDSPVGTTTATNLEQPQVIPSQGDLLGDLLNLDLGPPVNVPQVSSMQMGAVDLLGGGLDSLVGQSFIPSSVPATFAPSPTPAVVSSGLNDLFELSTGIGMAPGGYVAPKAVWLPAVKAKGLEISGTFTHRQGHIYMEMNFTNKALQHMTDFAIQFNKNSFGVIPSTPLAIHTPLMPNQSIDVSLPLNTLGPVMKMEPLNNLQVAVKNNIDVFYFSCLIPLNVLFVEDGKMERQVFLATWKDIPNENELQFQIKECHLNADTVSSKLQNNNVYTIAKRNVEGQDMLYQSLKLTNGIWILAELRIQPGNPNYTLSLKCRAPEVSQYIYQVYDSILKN
Chain of ATP-binding cassette sub-family B member 6 (Homo sapiens) (Q9NP58 whole entry, looked up): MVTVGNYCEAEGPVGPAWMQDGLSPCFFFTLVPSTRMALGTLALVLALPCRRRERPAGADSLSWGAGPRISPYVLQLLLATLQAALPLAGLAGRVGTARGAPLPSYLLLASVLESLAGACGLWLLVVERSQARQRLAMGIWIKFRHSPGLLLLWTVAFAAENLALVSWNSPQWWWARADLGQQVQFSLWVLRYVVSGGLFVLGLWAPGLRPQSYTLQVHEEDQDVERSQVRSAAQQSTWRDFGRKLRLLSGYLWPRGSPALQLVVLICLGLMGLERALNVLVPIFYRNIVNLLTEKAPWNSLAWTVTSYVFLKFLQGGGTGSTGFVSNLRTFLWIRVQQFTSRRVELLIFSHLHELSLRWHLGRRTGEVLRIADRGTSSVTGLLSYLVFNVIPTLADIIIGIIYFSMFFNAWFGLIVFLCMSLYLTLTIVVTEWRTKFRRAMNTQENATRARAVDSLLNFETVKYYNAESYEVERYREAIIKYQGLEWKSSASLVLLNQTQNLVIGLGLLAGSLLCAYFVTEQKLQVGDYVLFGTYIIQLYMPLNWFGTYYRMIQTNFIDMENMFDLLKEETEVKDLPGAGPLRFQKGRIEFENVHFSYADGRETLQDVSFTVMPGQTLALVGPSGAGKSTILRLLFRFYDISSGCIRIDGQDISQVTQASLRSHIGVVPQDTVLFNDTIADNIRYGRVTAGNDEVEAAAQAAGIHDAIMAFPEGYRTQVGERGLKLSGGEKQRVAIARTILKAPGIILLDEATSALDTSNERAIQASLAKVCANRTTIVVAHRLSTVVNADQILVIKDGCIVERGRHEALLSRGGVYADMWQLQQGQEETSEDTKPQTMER

C=C(C)COc1ccc(-c2n[nH]c(C)c2-c2ccc(OC)cc2)c(O)c1
58.9%: double positive events [6]
inactive: percent of DMSO control GFP [1] 105% | GFP response vs DMSO [2] 111% | percent response of DMSO control [3] 95.9% | GFP response vs DMSO [4] 112% | GFP response, % of DMSO [5] 87.7% | vesicle binding response [6] 175% | inhibition [7] -9.57% | superoxide response (% of plate) [8] 101% | aptamer binding inhibition [9] -3% | response [10] -1.12% | binding (% of control) [11] 107% | inhibition [13] 10% | differentiation response [14] -9.89%
active: efflux inhibition (fraction of control) [12] 0.75

CC(C)Cn1c(=S)[nH]c2cc(C(=O)O)ccc2c1=O
inactive: percent of DMSO control GFP [1] 105% | GFP response vs DMSO [2] 97.9% | percent response of DMSO control [3] 108% | GFP response vs DMSO [4] 84.3% | GFP response, % of DMSO [5] 98.5% | vesicle binding response [6] 197% | inhibition [7] -1.17% | superoxide response (% of plate) [8] 106% | aptamer binding inhibition [9] 4% | inhibition [15] -1.44% | response [10] -0.3% | binding (% of control) [11] 96.7% | efflux inhibition (fraction of control) [12] -0.01 | inhibition [13] 2% | differentiation response [14] -26%
61%: double positive events [6]

O=C(Nc1ccc(Oc2c(F)c(F)c(F)c(F)c2F)cc1)OC1CCN2Cc3ccccc3N=C12 (configuration not stated)
active: efflux inhibition (fraction of control) [12] 1.47 | differentiation response [14] 70.8%
53.8%: double positive events [6]
inactive: percent of DMSO control GFP [1] 107% | GFP response vs DMSO [2] 105% | percent response of DMSO control [3] 97.9% | GFP response vs DMSO [4] 98.4% | GFP response, % of DMSO [5] 96.4% | vesicle binding response [6] 123% | inhibition [7] -184% | superoxide response (% of plate) [8] 85.7% | aptamer binding inhibition [9] 0% | response [10] -2.8% | binding (% of control) [11] 98.8% | inhibition [13] 1%

CC(=O)Oc1ccc2occ(/C=N/c3cc(=O)[nH]c(=S)[nH]3)c(=O)c2c1
66.1%: double positive events [6]
inactive: percent of DMSO control GFP [1] 98% | GFP response vs DMSO [2] 102% | percent response of DMSO control [3] 96.9% | GFP response vs DMSO [4] 91.3% | GFP response, % of DMSO [5] 98.5% | vesicle binding response [6] 181% | inhibition [7] 7.22% | superoxide response (% of plate) [8] 90.5% | aptamer binding inhibition [9] 1% | inhibition [15] 25.5% | response [10] -8.27% | binding (% of control) [11] 103% | efflux inhibition (fraction of control) [12] 0.33 | inhibition [13] 10% | differentiation response [14] 40.2%

C#CCN1C(=O)C(O)(CC(=O)c2ccc(OC)c(OC)c2)c2ccccc21 (configuration not stated)
64.1%: double positive events [6]
inactive: percent of DMSO control GFP [1] 102% | GFP response vs DMSO [2] 103% | percent response of DMSO control [3] 93.1% | GFP response vs DMSO [4] 98% | GFP response, % of DMSO [5] 97.6% | vesicle binding response [6] 315% | inhibition [7] 11% | aptamer binding inhibition [9] 1% | response [16] -2.19% | inhibition [15] -2.48% | response [10] -1.43% | binding (% of control) [11] 104% | efflux inhibition (fraction of control) [12] 0.11 | inhibition [13] -4% | differentiation response [14] 12.9%

Cn1cnc2c1c(=O)n(CC(O)CO)c(=O)n2C (configuration not stated)
inactive: percent of DMSO control GFP [1] 102% | GFP response vs DMSO [2] 96.2% | percent response of DMSO control [3] 98.9% | GFP response vs DMSO [4] 98.6% | GFP response, % of DMSO [5] 96.7% | vesicle binding response [6] 59.9% | inhibition [7] 11% | aptamer binding inhibition [9] -1% | response [16] -2.93% | inhibition [15] -6.49% | response [10] -0.43% | binding (% of control) [11] 102% | efflux inhibition (fraction of control) [12] -0.04 | inhibition [13] 9% | differentiation response [14] 43.2%
62.7%: double positive events [6]

O=C(CCN1CCC(c2ccccc2)C1)c1ccc2c(c1)OCCO2 (configuration not stated)
inactive: percent of DMSO control GFP [1] 102% | GFP response vs DMSO [2] 134% | percent response of DMSO control [3] 103% | GFP response vs DMSO [4] 104% | GFP response, % of DMSO [5] 102% | vesicle binding response [6] 140% | inhibition [7] 13.8% | superoxide response (% of plate) [8] 94% | aptamer binding inhibition [9] 5% | inhibition [15] -9.51% | response [10] 2.78% | binding (% of control) [11] 103% | efflux inhibition (fraction of control) [12] -0.31 | inhibition [13] 6% | differentiation response [14] -5.05%
47.2%: double positive events [6]

CCCC(=O)Nc1ccc(OCC(O)CNC(C)C)c(C(C)=O)c1 (configuration not stated)
inactive: percent of DMSO control GFP [1] 99% | GFP response vs DMSO [2] 101% | percent response of DMSO control [3] 100% | GFP response vs DMSO [4] 106% | GFP response, % of DMSO [5] 99.2% | vesicle binding response [6] 2400% | inhibition [7] -24.6% | superoxide response (% of plate) [8] 106% | aptamer binding inhibition [9] -5% | response [10] -0.74% | binding (% of control) [11] 200% | efflux inhibition (fraction of control) [12] -0.57 | inhibition [13] -3% | differentiation response [14] 11.1%
59.8%: double positive events [6]

CN(Cc1ccccc1)CC(O)COc1ccc(CNCc2cccnc2)cc1 (configuration not stated)
56.7%: double positive events [6]
inactive: percent of DMSO control GFP [1] 101% | GFP response vs DMSO [2] 102% | percent response of DMSO control [3] 103% | GFP response vs DMSO [4] 91.3% | GFP response, % of DMSO [5] 100% | vesicle binding response [6] 211% | inhibition [7] -1.17% | superoxide response (% of plate) [8] 93.8% | aptamer binding inhibition [9] -6% | inhibition [15] -7.34% | response [10] 2.19% | binding (% of control) [11] 105% | efflux inhibition (fraction of control) [12] -0.16 | inhibition [13] 9% | differentiation response [14] 24%

C[C@]12CC[C@@H]3c4cc(O)c(O)cc4CC[C@H]3[C@@H]1CC[C@@H]2O
active: efflux inhibition (fraction of control) [12] 0.49
inactive: percent of DMSO control GFP [1] 98.8% | GFP response vs DMSO [2] 98.3% | percent response of DMSO control [3] 95.4% | GFP response vs DMSO [4] 81.5% | GFP response, % of DMSO [5] 90% | vesicle binding response [6] 236% | inhibition [7] 16.1% | aptamer binding inhibition [9] 3% | response [16] 0.11% | inhibition [15] 2.25% | response [10] -0.25% | binding (% of control) [11] 96.1% | inhibition [13] 5% | differentiation response [14] 8.06%
65.9%: double positive events [6]
